# High-throughput results (PubChem BioAssay)
# Pf growth 96h = Primary qHTS for delayed death inhibitors of the malarial parasite plastid, 96 hour incubation; P. falciparum luciferase reporter growth, 96 h; Potency, µM (titrated, usually from 28.7 µM), inactives show at the highest dose activity change, negative = inhibition, most hits filed as inhibitors; hit rate 6.9% among 320,000; note: potency is the fitted concentration of half-maximal effect; % is set by controls: 0 for no effect and ±100 for the full control effect
#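 P. falciparum expressing integrated firefly luciferase, in erythrocytes at 2% hematocrit, 0.05% parasitemia, incubated with compounds 96 h at 37 C, 5% CO2. Growth inhibition read as loss of luminescence; two-generation exposure targets delayed-death apicoplast inhibitors.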
# Cycloheximide cs = Cycloheximide Counterscreen for Small Molecule Inhibitors of Shiga Toxin | cell reporter, cycloheximide protein synthesis inhibition counterscreen | hit rate 12% among 300,000 | max response, %; in the data active = max response mostly above about 13%, no sharp cut-off; inactive = mostly below about 14%; note: read at 38.3 µM for the half of the compounds with a filed dose; 0% is about no effect
# Pf growth 48h = Primary qHTS for delayed death inhibitors of the malarial parasite plastid, 48 hour incubation | P. falciparum luciferase growth in erythrocytes, 48 h | Potency, µM (doses to about 28.7 µM), inactives show at the top dose activity change, negative = inhibition, usual class: inhibitors | hit rate 5.9% among 310,000 | AID 504832, 2011; note: potency is the fitted concentration of half-maximal effect; % is set by controls: 0 for no effect and ±100 for the full control effect
#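 A one-generation exposure of luciferase-tagged malaria parasites in RPMI 1640/Albumax erythrocyte culture, 37 C and 5% CO2. Inhibition is inferred from decreased luminescence after adding detection reagent.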
# Shiga toxin inh = A qHTS for Small Molecule Inhibitors of Shiga Toxin | Vero cells, Shiga toxin protein synthesis inhibition reporter | inhibition, % at 38.7 µM | hit rate 9.2% among 290,000 | AID 2315, 2010; in the data active = inhibition mostly above about 28%, no sharp cut-off; inactive = mostly below about 43%; note: 0% is about no effect
# Active calls of the source: *; i = inactive; ? = inconclusive; / = not tested or not shown; [ ] = dose if it differs, or a comment. In the library only some 21% were active in any assay of this set; here they are far more common. Unless noted, calls come from the whole dose curve; as a rule, active = well fitted inhibition curve with a large enough effect; inconclusive = small, poorly fitted or top-dose-only effect, or another doubt; inactive = no such curve, though single readings can be large or run the other way.
SMILES,Pf growth 96h,Cycloheximide cs,Pf growth 48h,Shiga toxin inh
C#CCNC(=O)C1=C[C@H](c2cn(C(C)=O)c3ccccc23)C[C@H](OCc2ccc(CO)cc2)O1,10µM*,1,?,-16
CCOC(=O)c1sc(NC(=S)NC(=O)c2ccc(OC)cc2)nc1C,2.9µM*,10,34%,8
CCCCN1C(=O)c2ccc(C(=O)OCC(=O)N3CCN(c4ccccc4)CC3)cc2C1=O,13%,/,-3%,/
COc1ccc(NC(=O)c2cc(-c3cccc(OC)c3)on2)cc1,171%,9,14%,13
COC(=O)c1ccc(CSc2nc3c(cnn3-c3ccc(Cl)cc3)c(=O)[nH]2)o1,6.6µM*,-1,1%,23
O=C(Nc1ccccc1)Nc1ccncc1,?,15,?,57*
COc1ccc(-n2nc(C(=O)NCC(=O)N3CCCCCC3)c3ccccc3c2=O)cc1,?,16*,-24%,41
CN1C(=O)C(Cl)(Cl)C(=O)c2ccccc21,21%,18*,3%,6
Cc1cc(C(=O)Cn2nc(C(=O)O)c3ccccc3c2=O)c(C)n1CCc1ccc(F)cc1,1%,20*,-37%,19
CC(=O)c1ccc(N2CCN(C(=O)Cn3cnc(S(=O)(=O)N4CCCCC4)c3)CC2)cc1,?,7,-19%,52
CCOc1ccc(C)cc1S(=O)(=O)n1cnc2ccccc21,?,-4,9%,4
COc1cccc2cc(C(=O)Oc3ccccc3)c(=O)oc12,13µM*,-2,6%,-14
CNc1ncc(C(=O)c2ccc(-c3ccccc3)cc2)s1,64%,45*,93%,64*
COc1cc(/C=N/NC(=O)Cn2ccc(C(F)(F)F)n2)cc(OC)c1OC,-3%,-3,0%,1
Cc1ccc(Cl)cc1Nc1nc(-c2sc(NC(=O)c3ccccc3)nc2C)cs1,2.6µM*,12,2.1µM*,38
CCCN(CCC)C(=O)Cn1c(=O)n(CCCCC(=O)NCc2ccco2)c(=O)c2ccccc21,12µM*,1,/,-9
C[C@H](C(=O)O)c1ccc2cc(O)ccc2c1,/,-3,/,20
CCC1(C)CC2(CCCN(CCC(=O)c3ccccc3)C2)CCO1 (stereo unspecified),?,-2,6%,-13
O=C(CS(=O)(=O)c1ccccc1)N1CCCCC1,2.6µM*,9,10%,1
O=C(NCCN1CCNCC1)c1ccccn1,-31%,14,37%,101*
CC(=O)C1C(c2ccc(F)c(F)c2)NC(=O)NC1(O)C(F)(F)F (stereo unspecified),39%,-3,1%,-2
CC(Oc1ccccc1)C(=O)Nc1ccc(NC(=O)c2ccccc2)cc1 (stereo unspecified),31%,-4,?,-9
COc1ccc(-n2ncc3c(NCC4CCCO4)ncnc32)cc1 (stereo unspecified),i,68*,300%,95*
CC(C)NC(=S)N/N=C/c1ccccc1[N+](=O)[O-],-18%,22*,?,46
Cc1cccc(OCC(=O)Nc2ccc3c(c2)OCO3)c1C,3%,55*,8%,67
SMILES,Pf growth 96h,Cycloheximide cs,Pf growth 48h,Shiga toxin inh
COC(=O)C1=CN(C2CC2)C=C(C(=O)OC)C1c1ccc(C(=O)OC)cc1,225%,-3,?,42
O=C(c1ccco1)N1CCN(c2ncnc3c2oc2ccccc23)CC1,/,41*,57%,63*
COc1ccccc1C(=O)Nc1nnc(S(=O)(=O)N2CCC(C)CC2)s1,?,-2,28%,5
CCS(=O)(=O)c1ccc(O)c(NC(=O)NC2CCCCC2)c1,100%,12*,-1%,13
COc1ccc(CNC(=O)Cn2nc(C)c3c(C)n(-c4ccc(C)cc4)nc3c2=O)cc1OC,?,-1,?,-2
O=C(Nc1cccc(F)c1)Nc1ccc2c(c1)C(=O)OC2,34%,8,26%,34
Cc1ccc(Nc2cc(-n3nc(C)cc3C)ncn2)c(C)c1,11%,-2,?,24
COc1ccc(CCNC(=O)CCC(=O)Nc2nnc(C(C)C)s2)cc1OC,17%,-3,-8%,-7
COC(=O)CCC(=O)c1oc2ccc(OC)cc2c1N,1%,40*,/,63
Nn1c(SCC(=O)Nc2nccs2)nnc1-c1cccnc1,-28%,/,-11%,/
